# Inconclusive results are not listed. Unmarked numbers belong to inactive results. The call rests on the fitted dose curve; in most records, active means well fitted activation curve with a large enough effect; inconclusive means small, poorly fitted or top-dose-only effect; inactive means flat fitted curve, though single readings scatter.
# Assay: qHTS for Inhibitors of Cell Surface uPA Generation: FP59 Counterscreen for Cherry-picked Compounds; further: 0% is about no effect
# Conditions: FP59 anthrax toxin cytotoxicity counterscreen, cells; series mostly up to 115 µM; activity (protection from FP59): at the top concentration
row,Structure (SMILES),activity (protection from FP59)
1,O=C(NCc1ccccn1)C1CCN(C(=O)c2cc3sccc3n2Cc2ccc(F)cc2)CC1,-1.21%
2,COc1ccc(C(C)=O)cc1CSC(=N)N,0.0633%
3,CCOC(=O)[C@H]1[C@H]2COc3ccc(Br)cc3[C@@H]2N2C(=O)c3c(C)cc(C)cc3NC(=O)[C@@]12C,1.95%
4,COc1ccc(C2=Nc3ccccc3C2(O)CCN2C(=O)c3ccccc3C2=O)cc1 (centres undefined),-1.54%
5,COc1ccccc1NC(=O)COc1ccc(C(=O)NCc2ccccc2)cc1OC,0.667%
6,Cc1ccc(S(=O)(=O)NNC(=O)c2ccc(F)cc2)cc1,-1.31%
7,O=S(=O)(c1ccc2nc(N3CCN(c4ccccc4)CC3)ccc2c1)N1CCCCC1,-1.27%
8,Cc1oc(-c2ccccc2F)nc1CS(=O)CC(=O)NCc1ccc(F)cc1 (centres undefined),-1.16%
9,CSCC[C@H](NC(=O)[C@H](Cc1ccccc1)n1c(=O)[nH]c2ccccc2c1=O)C(=O)N1CCC[C@H]1C(=O)O,-1.3%
10,O=C(NCc1ccco1)/C(=C\c1cccs1)NC(=O)c1ccccc1,-1.31%
11,O=[N+]([O-])c1ccc(SCc2ccncc2)nc1,-0.905%
12,OCCN(Cc1ccccc1)CC(O)COc1ccc2c(c1)OCO2 (centres undefined),-0.687%
13,CCc1nnc(NC(=O)CSc2nnnn2-c2cccc(C(C)=O)c2)s1,-1.3%
14,Cc1cccc(Nc2ccc(NCc3ccccc3)nn2)c1,-1.23%
15,Cc1nnc2ccc(-c3ccc(NS(=O)(=O)c4ccc(Cl)s4)cc3)nn12,-1.35%
16,O=C(O)c1ccc(-n2nnnc2SCc2cccc(Br)c2)cc1,-1.51%
17,Cc1ccc(CC2CC(=O)N(c3cc(C)ccc3C)C2=O)cc1 (centres undefined),-1.38%
18,O=C(NC1CCCCC1)C(c1ccco1)N(C(=O)c1csnn1)c1cccc(Cl)c1 (centres undefined),1.68%
19,Cc1ccnc(NS(=O)(=O)c2ccc(NC(=O)C3C4C=CC(C4)C3C(=O)O)cc2)n1 (centres undefined),-0.562%
20,OCC1CCCCN1CC(O)COC(c1ccc(F)cc1)c1ccc(F)cc1 (centres undefined),-1.2%

row,Structure (SMILES),activity (protection from FP59)
1,Cn1c(=O)c(=O)n(C)c2cc(S(=O)(=O)CCC(=O)Nc3ccc(F)cc3)ccc21,-1.37%
2,Cc1cccc(CNc2ccc(C(CC(N)=O)NC(=O)c3cccc(Br)c3)cc2[N+](=O)[O-])c1 (centres undefined),-1.01%
3,Fc1cccc(Cl)c1CSc1ccc(-c2cccnc2)nn1,-1.46%
4,CCOc1cc(C(=S)N2CCOCC2)ccc1OC(=O)c1cccc(C)c1,12.4%
5,C=CCOC(=O)C1=C[C@@H](c2coc3ccccc3c2=O)C[C@@H](OCc2ccc(CO)cc2)O1,-0.924%
6,Clc1ccc(C2=NN=C3COc4ccccc4N3C2)cc1,-1.23%
7,COc1ccccc1C(=O)Nc1cccc(C(=O)c2ccccc2)c1,-0.645%
8,CC1CCC(NC(=O)c2nn(C)c3c2CS(=O)(=O)c2ccccc2-3)CC1 (centres undefined),-1.25%
9,CCOc1ccc(NS(=O)(=O)c2coc(C(N)=O)c2)cc1,-1.2%
10,Cc1ccc(NC(=O)CC2OC(=O)c3ccccc32)cc1S(=O)(=O)N1CCOCC1 (centres undefined),-1.31%
11,Cc1ccc(-c2cc(C(=O)NCC3CCCO3)no2)cc1 (centres undefined),-1.57%
12,CS(=O)(=O)c1ccc(Cl)c(NC(=O)COC(=O)CNC(=O)c2cccs2)c1,-1.36%
13,COc1ccc(CC(=O)OCC(=O)NNC(=O)c2ccccc2)cc1,-1.53%
14,CCCC1=NN(C(=O)Cc2ccc(OC)cc2)C(O)(C(F)(F)F)C1 (centres undefined),-1.35%
15,CCCCNC(=O)C1CCN(S(=O)(=O)c2c(C)noc2/C=C\c2ccc(OC)cc2)CC1,-1.02%
16,Cc1nn(-c2ccc(F)cc2)c(C)c1NS(=O)(=O)c1ccc(Cl)cc1,-0.621%
17,O=C(N/N=C/c1cccnc1)c1ccccc1[N+](=O)[O-],-1.36%
18,O=[N+]([O-])c1cccc2c(N3CCOCC3)ccnc12,-0.897%
19,COc1ccc(CCN=c2c([N+](=O)[O-])nn(-c3cccc(C)c3)n2O)cc1OC,-0.651%

# — PubChem BioAssay AID720517 (National Center for Advancing Translational Sciences (NCATS), 2013)
